Among the data in PubChem BioAssay AID1053197 (The Scripps Research Institute Molecular Screening Center, 2014) are inhibition values, retold here.

Molecules are shown by their SMILES. The campaign covered roughly 370,000 compounds. About 2,600 (0.7%) were called active.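 How the source made its calls: active means inhibition above a cutoff: mean of compounds within the control limits plus 3 SD of those (cut at about 17% in these data); inactive means the rest.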 The entries come from a sample that favours actives as a whole.

The target of this assay is Sialate O-acetylesterase (Homo sapiens) (UniProt Q9HAT2). As to the kind of experiment: human SIAE inhibitors, primary screen, biochemical, fluorescence polarization, FP-Rh probe, 1536-well HTS (AID 1053197).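 Further: 0% = plate median of compound wells and 100% = probe without SIAE protein.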 As to conditions: SIAE FP-Rh probe binding, at 9.66 µM, active compounds read high. (Fluorescence polarisation rises when a labelled molecule tumbles more slowly, as on binding a larger partner.)
Sequence of Sialate O-acetylesterase (Homo sapiens) (Q9HAT2 whole entry, looked up): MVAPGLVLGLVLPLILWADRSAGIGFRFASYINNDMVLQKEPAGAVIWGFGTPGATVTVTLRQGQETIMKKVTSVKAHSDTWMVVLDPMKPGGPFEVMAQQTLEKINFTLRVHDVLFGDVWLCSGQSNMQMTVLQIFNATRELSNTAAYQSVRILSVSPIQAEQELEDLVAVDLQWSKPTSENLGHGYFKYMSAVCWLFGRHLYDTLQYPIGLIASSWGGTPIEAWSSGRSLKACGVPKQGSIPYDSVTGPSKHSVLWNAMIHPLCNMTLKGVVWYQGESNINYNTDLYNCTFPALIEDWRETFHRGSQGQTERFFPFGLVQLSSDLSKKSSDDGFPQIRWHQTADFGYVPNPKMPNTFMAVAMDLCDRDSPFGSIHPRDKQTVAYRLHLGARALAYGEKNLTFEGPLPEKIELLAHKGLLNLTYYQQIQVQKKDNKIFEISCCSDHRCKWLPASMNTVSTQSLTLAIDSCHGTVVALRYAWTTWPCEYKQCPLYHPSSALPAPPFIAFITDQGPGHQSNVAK
As a reminder, the inhibition is the relative decrease from the control value, in per cent. As to `CCCCOCCCNC(=O)C[C@H]1C[C@@]2(C(=O)OC)C(=C[C@H](C(C)(C)C)O[C@@H]2C)N(CCc2ccc(OC)c(OC)c2)C1=O`, the inhibition is -1.28% (inactive).
Consider `C=CCN(C)CC#Cc1ccccc1`, for which the inhibition is 1.7% (inactive).
For `O=C1CC(c2ccc3c(c2)OCO3)N=C2N(CC3CC3)C/C(=C/c3ccccc3)N12` (stereo unspecified), the inhibition was 6.68% (inactive).
The same measure for `C=CCN1[C@H](CC(C)C)COc2cccc(N3CCCC3)c2S1(=O)=O`: 6.71% (inactive); for `COC(=O)c1cc(S(=O)(=O)N2CCN(c3ccccc3C)CC2)cn1C`: 2.1% (inactive); for `COc1ccc(C2C3=C(OC(C)=O)c4ccccc4C3=Nc3c2c(=O)n(C)c(=O)n3C)cc1` (stereo unspecified): 1.68% (inactive).
The same measure for `COc1ccc(-c2csc(Nc3ccc(O)cc3)n2)cc1`: 26.2% (active).
For `O=C(CC[C@H]1O[C@@H](n2ccc(=O)[nH]c2=O)[C@H](O)[C@@H]1O)N[C@H](Cc1ccccc1)C(=O)NCc1ccco1`, the inhibition is 1.02% (inactive).
Consider `C=CCN1C(C(=O)OC)CN(Cc2cn(Cc3ccccc3)nn2)CCS1(=O)=O` (stereo unspecified), for which the inhibition is 5.02% (inactive).
As to `Nc1[nH]c(/C=C2/CCCCC2n2[nH]c(=O)n(-c3ccccc3)c2=O)c(Cc2ccccc2)[n+]1Cc1ccccc1` (stereo unspecified), the inhibition was 10.8% (inactive).
The same measure for `COc1ccc(-n2c(SCC(=O)Nc3ccccc3-c3ccccc3)nnc2-c2cccnc2)cc1`: 4.69% (inactive).
The same measure for `CN(C)c1ccc(N/C=C/C(=O)C(F)(F)F)cc1`: 17.9% (active); for `COc1ccc(C2Nc3ccccc3C(=O)N2Cc2cccs2)cc1COc1c(C)cccc1C` (stereo unspecified): -4.49% (inactive).
On to `O=C(CSc1nnc(COc2ccccc2)n1Cc1ccco1)c1ccc2ccccc2c1`, for which the inhibition was -7.8% (inactive).
As to `Cc1cccc(Cn2c(N3CCN(c4ccccc4)CC3)nc3c2c(=O)n(C)c(=O)n3C)c1`, the inhibition was -1.65% (inactive).
In the case of `CCCCN1CCN(C(=O)c2ccc3c(c2)NC(=O)C(C)(C)O3)CC1`, the inhibition is -0.65% (inactive).
The same measure for `CC1CC(C)CN(C/C=C/c2ccccc2[N+](=O)[O-])C1` (stereo unspecified): 2.91% (inactive).
The same measure for `COc1cc(/C=C/C(=O)n2cnc3ccccc32)cc(OC)c1OC`: -3.74% (inactive); for `CN(CC(=O)Nc1cccc(F)c1)CC(=O)Nc1cccc([N+](=O)[O-])c1`: 21.2% (active).
For `C=C(C)C#CC(Cc1ccccc1)NCC1CC1` (stereo unspecified), the inhibition is 4.41% (inactive).
In the case of `O=C1CCCC(O)=C1N=Nc1ccc(S(=O)(=O)N2CCOCC2)cc1`, the inhibition was 32.3% (active).
With `Cc1cc2ccccn2c1C(=O)c1cccc(F)c1`, the inhibition was 18.5% (active).
Take `CC1CN(/C=C/C(=O)C(F)(F)F)CC(C)O1` (stereo unspecified): the inhibition is 2.43% (inactive).
The same measure for `CCN1N=C(c2ccccc2)CCC1=O`: -3.71% (inactive).
The same measure for `CC(C)CSc1nnc(-c2cccnc2)n1Cc1ccccc1`: 0.87% (inactive); for `NC(=O)C1(N2CCCCC2)CCN(C(=O)c2ccc(C#Cc3ccccc3)o2)CC1`: -5.47% (inactive).
For the compound `COC(=O)[C@H](C(C)C)N(CCCc1cn(Cc2ccccc2)nn1)S(=O)(=O)c1ccc(F)cc1Br`, the inhibition is -3.32% (inactive).
With `CC(C)(C)OC(=O)NCCc1ccccc1/C=C/S(=O)(=O)NCc1ccc(F)cc1`, the inhibition is 3.43% (inactive).
The same measure for `O=S(=O)(c1ccccc1)N1CCC(c2nc3ccccc3o2)CC1`: 6.75% (inactive).
The same measure for `CCCC1CCC2(CCCN2CCOC(=O)NCc2ccccc2)CC1` (stereo unspecified): -1.37% (inactive).
`COc1cccc(N2CCN(CC(=O)N(C)Cc3ccc(F)cc3)CC2)c1`: the inhibition is 1.64% (inactive).
On to `Cc1ccc(-n2c(SCC(=O)Nc3cccc4ccccc34)nnc2-c2ccco2)cc1`, for which the inhibition was -4.95% (inactive).
The same measure for `O=C(c1c[nH]c2ccccc12)N1CCC(Oc2cccnc2)CC1`: 7.61% (inactive); for `COc1ccc(OC)c(CN2CCN(C(=O)CNC(=O)c3cc(C)cc(C)c3)CC2)c1`: 21.8% (active).
As to `COC(=O)c1cccc(Cn2ccc3ccc(-c4ccc5ccn(C(=O)C6CCCCC6)c5c4)cc32)c1`, the inhibition was -4.45% (inactive).
Consider `CCc1ccc(/C=N/NC(=O)c2nnn(-c3nonc3N)c2CN2CCc3ccccc32)cc1`, for which the inhibition was -0.3% (inactive).
The same measure for `CN(C(=O)c1cccc(NC(=O)Cc2cccc([N+](=O)[O-])c2)c1)C1CCCCC1`: -12.1% (inactive); for `O=C(CSc1nc2ccccc2n1Cc1ccccc1Cl)N/N=C\c1c[nH]c2ccccc12`: -8.22% (inactive); for `O=C(Cn1cncn1)N/N=C/c1c2ccccc2cc2ccccc12`: -1.87% (inactive).
Regarding `NC(=O)C1CCN(C(=O)COc2cccc3cccnc23)CC1`, the inhibition is 4% (inactive).
Regarding `CCCC[C@H]1C2CC(OC(=O)NCc3ccccc3)C(C2)[C@H]2CCCCN21` (stereo partly specified), the inhibition is -0.4% (inactive).
Take `O=C(CNS(=O)(=O)c1ccccc1F)N1CCN(c2ccccn2)CC1`: the inhibition was 2.08% (inactive).
The same measure for `CCOC(=O)N1CCN(C(=O)C[C@H]2C[C@@]3(C(=O)OC)C(=C[C@H](C(C)(C)C)O[C@@H]3C)N(Cc3ccc(Cl)cc3Cl)C2=O)CC1`: 4.46% (inactive); for `COc1ccc(C(=O)CSc2nnc(-c3cnccn3)n2-c2ccc(C)cc2)cc1`: 4.14% (inactive).
Consider `O=C(NC1CCCCN(Cc2cccc(C(F)(F)F)c2)C1=O)c1ccccc1I` (stereo unspecified), for which the inhibition was 8.59% (inactive).
The same measure for `COc1ccc2[nH]c(=S)cc(C)c2c1`: 23.9% (active); for `O=S1(=O)c2c(NCc3ccco3)cccc2Oc2ccccc2CN1Cc1cn(Cc2cccc(C(F)(F)F)c2)nn1`: -2.9% (inactive); for `Nc1cccc(S(=O)(=O)Nc2ccc(SC(F)F)cc2)c1`: -5.85% (inactive).
Take `CS(=O)(=O)N(CC(=O)Nc1ccc(F)cc1F)c1cccc([N+](=O)[O-])c1`: the inhibition is 5.36% (inactive).
In the case of `COc1ccc(C(=O)NNc2cc(C)nc(NNC(=O)c3ccc(OC)cc3)n2)cc1`, the inhibition was -3.36% (inactive).
The same measure for `CC(C)N1CCCCC(NC(=O)C(C)(C)C)C1=O` (stereo unspecified): -4.73% (inactive).
The same measure for `COC(=O)c1ccccc1SC1CC(=O)N(c2cccc(C)c2)C1=O` (stereo unspecified): -0.8% (inactive).
Turning to `CCn1c2ccccc2c2cc(NC(=O)CSc3nnc(-c4ccccc4)n3-c3ccc(C)cc3)ccc21`, the inhibition is 4.72% (inactive).
As to `COc1cccc(Cn2cc(COC(=O)Nc3ccc(F)cc3)nn2)c1`, the inhibition is -7.19% (inactive).
The same measure for `CCN(CC)S(=O)(=O)c1cc(C(=O)Nc2cc(S(=O)(=O)N3CCOCC3)ccc2N2CCCC2)ccc1F`: 1.03% (inactive); for `COc1cccc2c1C(=O)c1c(O)c3c(c(O)c1C2=O)CC(O)(C(C)=NNC(=O)c1ccc(Cl)c(Cl)c1)CC3OC1CC(N)C(O)C(C)O1` (stereo unspecified): 62.7% (active).
The same measure for `COc1cccc(CNC(=O)CNS(=O)(=O)c2ccc3nc(C)sc3c2)c1OC`: 2.11% (inactive); for `COc1ccccc1OCC(=O)OCn1c(SC)nnc(C)c1=O`: -6.49% (inactive); for `O=C(CSc1nc2ccccc2nc1N1CCCCC1)N1CCN(S(=O)(=O)c2cccc([N+](=O)[O-])c2)CC1`: 1.34% (inactive).
The same measure for `COc1cc(OC)cc(C(=O)NCC(=O)N2CCCCCCC2)c1`: 0.93% (inactive).
In the case of `CCOC(=O)/C(N=Nc1cc(C(=O)O)cc(C(=O)O)c1)=C(\O)CCl`, the inhibition was 21.9% (active).
The same measure for `COc1ccc(/C=N/Nc2ncnc3sc4c(c23)CCCC4)cc1O`: -1.15% (inactive).
With `Oc1ccc(C2Nc3cccc4cccc(c34)N2)cc1`, the inhibition is 58.9% (active).
In the case of `COC(=O)[C@H](C(C)C)N(CCc1cn(Cc2ccccc2)nn1)S(=O)(=O)c1ccc(F)cc1Br`, the inhibition is 0.91% (inactive).
The same measure for `COc1ccc2c(C(C)c3ccc(N)cc3)cn(C)c2c1` (stereo unspecified): 15.5% (inactive); for `Nc1ncnc2c1ncn2[C@@H]1O[C@H](C(=O)NCC(F)(F)F)[C@@H](O)[C@H]1O`: 51.2% (active).
As for `CCCCCCN1CCS(=O)(=O)N(Cc2ccc(C(F)(F)F)cc2)C(C(=O)OC)C1` (stereo unspecified), the inhibition was -2.85% (inactive).
Take `Cc1ccc(-n2c(SCC(=O)Nc3ccc(S(=O)(=O)Nc4nccs4)cc3)nnc2-c2cccnc2)cc1`: the inhibition was -10.3% (inactive).
The same measure for `Cc1cc(C(=O)NN=C/C=C/c2ccco2)n[nH]1`: 3.3% (inactive).
As to `C/C(=N\NC(=O)c1cccnc1)c1ccc(-n2ccnc2)cc1`, the inhibition was 2.74% (inactive).
As to `CCC1(C)COC(c2ccc(OC)c(OC)c2)OC1` (stereo unspecified), the inhibition is -0.64% (inactive).
The same measure for `CCOC(=O)[C@]12CCCC=C1N(CCCOC)C(=O)[C@@H]2CC(=O)N1CCOCC1`: -6.36% (inactive).
With `COc1cccc(/C=N/Nc2cc(C)nc(-c3ccccc3O)n2)c1O`, the inhibition was 18.5% (active).
`CCOc1ccc(-c2nnc3ccc(SC)nn23)cc1`: the inhibition is -1.24% (inactive).
The same measure for `COc1ccccc1CCC(=O)NNC(=O)c1ccncc1`: -7.13% (inactive).
The same measure for `S=C(Nc1ccc(Br)cc1)NC1CCN(Cc2ccccc2)CC1`: 17.1% (active); for `CCCCn1c(=S)[nH]c2cc(S(=O)(=O)N3CCCCC3)ccc21`: 8.16% (inactive).
The same measure for `Cc1cc2ccccn2c1C(=O)c1cccc(S(=O)(=O)N2CCOCC2)c1`: -6.52% (inactive).
Regarding `CC(C)c1cc(N=O)cc(C(C)C)c1O`, the inhibition is 25.2% (active).
Regarding `CC(CCN1CCC(C(O)(c2ccccc2)c2ccccc2)CC1)Oc1ccc([N+](=O)[O-])cc1Cl` (stereo unspecified), the inhibition is 1.3% (inactive).
On to `Oc1ccc2ccc3cccc[n+]3c2c1`, for which the inhibition is 17.1% (active).
The same measure for `COC(=O)C1CN(CCc2ccccc2)CCS(=O)(=O)N1Cc1cccc(Cl)c1` (stereo unspecified): -0.76% (inactive); for `Cc1c[nH]c2cccc(-c3ccc(Cl)cc3)c12`: 4.94% (inactive); for `CC(=O)Nc1ccc(S(=O)(=O)N2CCN(C3CCCCCCC3)CC2)cc1`: 1.94% (inactive).
The same measure for `O=C(CC[C@H]1O[C@@H](n2ccc(=O)[nH]c2=O)[C@H](O)[C@@H]1O)N[C@H](Cc1ccccc1)C(=O)NCCCN1CCCC1=O`: 47.1% (active); for `CCCCNC(=O)C1CCCN(S(=O)(=O)c2ccc(S(=O)(=O)NCC(C)C)cc2)C1` (stereo unspecified): -1.45% (inactive).
